Measurements reported in PubChem BioAssay (EPA / NIEHS).
Records with an inconclusive call do not appear. Active and inactive are the calls of the source. How the source made its calls: active means hit-call score of the fitted dose curve at least 0.9, where 1 is the maximum; inconclusive means response in the unintended direction; inactive means score below 0.9.

These compounds were tested against Estrogen receptor (Homo sapiens) + Estrogen receptor beta (Homo sapiens) (UniProt P03372+Q92731) (assay: OT_ER_ERaERb_1440: Odyssey Thera (OT) 24-hour HEK293T Protein-Complementation Assay for Estrogen Receptor-alpha/-beta Homodimer (AID 2283356);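 further: heteromer of ER alpha and ER beta binding domains; hits raise reporter fluorescence and both agonists and antagonists give an increase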).
Summary of the method: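 HEK293T cells stably expressing a PCA pair of ERα LBD (aa 310-547) and ERβ LBD (aa 263-489) were dosed for 24 h. Fluorescence intensity increase versus DMSO vehicle was fitted as gain-of-signal.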

Estrogen receptor (Homo sapiens) + Estrogen receptor beta (Homo sapiens), sequence (P03372 whole entry, looked up, the tested form may be a part): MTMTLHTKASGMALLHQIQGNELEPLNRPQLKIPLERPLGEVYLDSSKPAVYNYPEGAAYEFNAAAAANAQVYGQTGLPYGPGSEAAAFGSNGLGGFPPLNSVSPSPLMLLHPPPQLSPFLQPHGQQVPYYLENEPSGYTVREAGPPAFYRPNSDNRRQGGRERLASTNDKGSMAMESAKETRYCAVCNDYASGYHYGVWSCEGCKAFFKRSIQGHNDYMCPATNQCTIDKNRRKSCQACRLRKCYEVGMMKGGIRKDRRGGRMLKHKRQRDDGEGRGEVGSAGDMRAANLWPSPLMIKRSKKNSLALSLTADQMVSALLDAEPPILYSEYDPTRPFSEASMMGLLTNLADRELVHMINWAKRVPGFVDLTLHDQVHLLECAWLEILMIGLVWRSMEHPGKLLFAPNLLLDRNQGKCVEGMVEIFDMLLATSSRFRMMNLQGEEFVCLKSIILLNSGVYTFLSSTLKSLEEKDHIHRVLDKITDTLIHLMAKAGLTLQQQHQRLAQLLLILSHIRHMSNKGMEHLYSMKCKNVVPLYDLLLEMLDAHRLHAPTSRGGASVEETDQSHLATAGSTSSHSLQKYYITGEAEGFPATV
Estrogen receptor (Homo sapiens) + Estrogen receptor beta (Homo sapiens), sequence (Q92731 whole entry, looked up, the tested form may be a part): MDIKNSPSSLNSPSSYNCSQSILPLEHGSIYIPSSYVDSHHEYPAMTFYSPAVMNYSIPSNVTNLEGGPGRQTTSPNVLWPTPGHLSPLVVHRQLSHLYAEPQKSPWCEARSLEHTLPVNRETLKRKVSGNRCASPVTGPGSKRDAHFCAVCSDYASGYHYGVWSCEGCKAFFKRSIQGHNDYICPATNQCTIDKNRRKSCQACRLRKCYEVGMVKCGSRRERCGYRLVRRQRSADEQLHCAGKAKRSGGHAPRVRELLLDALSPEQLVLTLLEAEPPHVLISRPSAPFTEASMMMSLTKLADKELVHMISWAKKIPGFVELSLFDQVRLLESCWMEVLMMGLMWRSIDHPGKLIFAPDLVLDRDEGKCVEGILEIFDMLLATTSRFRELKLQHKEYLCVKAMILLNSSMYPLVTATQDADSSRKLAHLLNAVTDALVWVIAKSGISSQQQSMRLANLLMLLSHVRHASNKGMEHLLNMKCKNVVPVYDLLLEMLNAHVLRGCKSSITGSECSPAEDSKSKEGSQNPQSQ

| SMILES | outcome | AC50 |
| --- | --- | --- |
| COC(=O)N(C(=O)N1CO[C@@]2(C(=O)OC)Cc3cc(Cl)ccc3C2=N1)c1ccc(OC(F)(F)F)cc1 | inactive |  |
| COCC(=O)N(c1c(C)cccc1C)C(C)C(=O)OC (stereo unspecified) | inactive |  |
| CCOc1nc(F)cc2nc(S(=O)(=O)Nc3c(Cl)cccc3Cl)nn12 | inactive |  |
| CC1(C)CCC(=Cc2ccc(Cl)cc2)C1(O)Cn1cncn1 (stereo unspecified) | inactive |  |
| COP(=S)(OC)SCn1nnc2ccccc2c1=O | inactive |  |
| CCN(CC)C(=O)C(C)Oc1cccc2ccccc12 (stereo unspecified) | inactive |  |
| Clc1nc(Cl)nc(Nc2ccccc2Cl)n1 | inactive |  |
| Nc1c(Cl)c(Cl)nc(C(=O)O)c1Cl | inactive |  |
| C=C(C)CN(CC)c1c([N+](=O)[O-])cc(C(F)(F)F)cc1[N+](=O)[O-] |  | 79.2 µM (active) |
| Cc1cnc(C2=NC(C)(C(C)C)C(=O)N2)c(C(=O)O)c1 (stereo unspecified) | inactive |  |
| CC(C)Oc1cccc(NC(=O)c2ccccc2C(F)(F)F)c1 | inactive |  |
| CCCCOCN(C(=O)CCl)c1c(CC)cccc1CC | inactive |  |
| CCCN(CC)CC1COC2(CCC(C(C)(C)C)CC2)O1 (stereo unspecified) |  | 32.2 µM (active) |
| CC1(C)C(C(=O)OC(C#N)c2cccc(Oc3ccccc3)c2)C1(C)C (stereo unspecified) | inactive |  |
| CSC(=O)c1c(C(F)F)nc(C(F)(F)F)c(C(=O)SC)c1CC(C)C |  | 31 µM (active) |
| CC1(C)CON(Cc2ccccc2Cl)C1=O | inactive |  |
| CCSC(=O)N1CCCCCC1 | inactive |  |
| O=C1C2CC=CCC2C(=O)N1SC(Cl)(Cl)Cl (stereo unspecified) | inactive |  |
| CCNP(=S)(OC)O/C(C)=C/C(=O)OC(C)C (stereo unspecified) | inactive |  |
| CC(C)(C)C(=O)C(Oc1ccc(Cl)cc1)n1cncn1 (stereo unspecified) |  | 58.6 µM (active) |
| COCC(C)N(C(=O)CCl)c1c(C)csc1C (stereo unspecified) | inactive |  |
| Nc1c(Cl)c(F)nc(OCC(=O)O)c1Cl | inactive |  |

Each compound was assayed against Estrogen receptor beta (Homo sapiens) (UniProt Q92731) (assay: OT_ER_ERbERb_0480: Odyssey Thera (OT) 8-hour HEK293T Protein-Complementation Assay for Estrogen Receptor-beta/-beta Homodimer (AID 2283357);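 further: active means signal gain over DMSO baseline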).
Summary of the method: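 Cells (HEK293T, stable ER-beta LBD PCA pair) are treated 8 hours, fixed and Draq5-stained; signal is fluorescence intensity increase relative to vehicle, fitted in the gain direction.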

Estrogen receptor beta (Homo sapiens), sequence (Q92731 whole entry, looked up, the tested form may be a part): as above

| SMILES | outcome | AC50 |
| --- | --- | --- |
| COC(=O)N(C(=O)N1CO[C@@]2(C(=O)OC)Cc3cc(Cl)ccc3C2=N1)c1ccc(OC(F)(F)F)cc1 | inactive |  |
| COCC(=O)N(c1c(C)cccc1C)C(C)C(=O)OC (stereo unspecified) | inactive |  |
| CCOc1nc(F)cc2nc(S(=O)(=O)Nc3c(Cl)cccc3Cl)nn12 | inactive |  |
| CC1(C)CCC(=Cc2ccc(Cl)cc2)C1(O)Cn1cncn1 (stereo unspecified) | inactive |  |
| COP(=S)(OC)SCn1nnc2ccccc2c1=O | inactive |  |
| CCN(CC)C(=O)C(C)Oc1cccc2ccccc12 (stereo unspecified) | inactive |  |
| Clc1nc(Cl)nc(Nc2ccccc2Cl)n1 | inactive |  |
| Nc1c(Cl)c(Cl)nc(C(=O)O)c1Cl | inactive |  |
| C=C(C)CN(CC)c1c([N+](=O)[O-])cc(C(F)(F)F)cc1[N+](=O)[O-] | inactive |  |
| Cc1cnc(C2=NC(C)(C(C)C)C(=O)N2)c(C(=O)O)c1 (stereo unspecified) | inactive |  |
| CCCCOCN(C(=O)CCl)c1c(CC)cccc1CC | inactive |  |
| CCCN(CC)CC1COC2(CCC(C(C)(C)C)CC2)O1 (stereo unspecified) | inactive |  |
| Cn1c(-c2ccccc2)cc(-c2ccccc2)[n+]1C | inactive |  |
| CC1(C)C(C(=O)OC(C#N)c2cccc(Oc3ccccc3)c2)C1(C)C (stereo unspecified) | inactive |  |
| CSC(=O)c1c(C(F)F)nc(C(F)(F)F)c(C(=O)SC)c1CC(C)C |  | 18.1 µM (active) |
| CC1(C)CON(Cc2ccccc2Cl)C1=O | inactive |  |
| CCSC(=O)N1CCCCCC1 | inactive |  |
| CCNP(=S)(OC)O/C(C)=C/C(=O)OC(C)C (stereo unspecified) | inactive |  |
| CC(C)(C)C(=O)C(Oc1ccc(Cl)cc1)n1cncn1 (stereo unspecified) | inactive |  |
| Nc1c(Cl)c(F)nc(OCC(=O)O)c1Cl | inactive |  |

What follows are compounds tested against Retinoic acid receptor alpha (Homo sapiens) (UniProt P10276) (assay: NVS_NR_hRAR_Antagonist: NovaScreen (NVS) Nuclear Receptor Binding Assay for human Retinoic Acid Alpha Receptor Antagonism (RAR) (AID 2283358)).
Summary of the method: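 TR-FRET, cell-free, antagonist format; 2 h incubation after dosing; DMSO = baseline; signal loss fitted; 25 uM duplicate primary, then conc. series.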

Retinoic acid receptor alpha (Homo sapiens), sequence (P10276 whole entry, looked up): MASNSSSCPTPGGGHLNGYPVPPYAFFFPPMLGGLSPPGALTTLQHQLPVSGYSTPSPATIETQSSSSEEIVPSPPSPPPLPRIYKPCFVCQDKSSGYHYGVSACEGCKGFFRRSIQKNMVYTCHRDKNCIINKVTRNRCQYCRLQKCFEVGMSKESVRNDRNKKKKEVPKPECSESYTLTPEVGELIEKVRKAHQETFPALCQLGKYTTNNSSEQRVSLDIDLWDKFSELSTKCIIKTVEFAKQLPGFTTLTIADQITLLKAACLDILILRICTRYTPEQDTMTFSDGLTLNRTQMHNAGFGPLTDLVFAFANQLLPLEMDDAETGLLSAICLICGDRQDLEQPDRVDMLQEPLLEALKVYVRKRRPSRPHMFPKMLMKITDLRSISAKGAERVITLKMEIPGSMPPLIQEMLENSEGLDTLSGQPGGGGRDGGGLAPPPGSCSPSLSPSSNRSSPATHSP

| SMILES | outcome |
| --- | --- |
| CN=C=S | inactive |
| CNC(=O)Oc1cccc2ccccc12 | inactive |
| CCCCC(C#N)(Cn1cncn1)c1ccc(Cl)cc1 (stereo unspecified) | inactive |
| CC(C)Oc1cccc(NC(=O)c2ccccc2C(F)(F)F)c1 | inactive |
| O=C1C2CC=CCC2C(=O)N1SC(Cl)(Cl)Cl (stereo unspecified) | inactive |

The compounds below were run against PGR (gene 5241) (UniProt P06401) (assay: NVS_NR_hPR: NovaScreen (NVS) Nuclear Receptor Binding Assay for human Progestron Receptor (PR) (AID 2283360);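 further: active means loss of bound radioligand signal versus DMSO baseline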).
Summary of the method: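 Cell-free radioligand binding using receptor protein extracted from T47D cells, read by scintillation counting 18 hours after dosing. Loss of signal relative to DMSO baseline indicates displacement; primary screen single concentration 25 uM in duplicate, actives followed in concentration series.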

PGR (gene 5241), sequence (P06401 whole entry, looked up): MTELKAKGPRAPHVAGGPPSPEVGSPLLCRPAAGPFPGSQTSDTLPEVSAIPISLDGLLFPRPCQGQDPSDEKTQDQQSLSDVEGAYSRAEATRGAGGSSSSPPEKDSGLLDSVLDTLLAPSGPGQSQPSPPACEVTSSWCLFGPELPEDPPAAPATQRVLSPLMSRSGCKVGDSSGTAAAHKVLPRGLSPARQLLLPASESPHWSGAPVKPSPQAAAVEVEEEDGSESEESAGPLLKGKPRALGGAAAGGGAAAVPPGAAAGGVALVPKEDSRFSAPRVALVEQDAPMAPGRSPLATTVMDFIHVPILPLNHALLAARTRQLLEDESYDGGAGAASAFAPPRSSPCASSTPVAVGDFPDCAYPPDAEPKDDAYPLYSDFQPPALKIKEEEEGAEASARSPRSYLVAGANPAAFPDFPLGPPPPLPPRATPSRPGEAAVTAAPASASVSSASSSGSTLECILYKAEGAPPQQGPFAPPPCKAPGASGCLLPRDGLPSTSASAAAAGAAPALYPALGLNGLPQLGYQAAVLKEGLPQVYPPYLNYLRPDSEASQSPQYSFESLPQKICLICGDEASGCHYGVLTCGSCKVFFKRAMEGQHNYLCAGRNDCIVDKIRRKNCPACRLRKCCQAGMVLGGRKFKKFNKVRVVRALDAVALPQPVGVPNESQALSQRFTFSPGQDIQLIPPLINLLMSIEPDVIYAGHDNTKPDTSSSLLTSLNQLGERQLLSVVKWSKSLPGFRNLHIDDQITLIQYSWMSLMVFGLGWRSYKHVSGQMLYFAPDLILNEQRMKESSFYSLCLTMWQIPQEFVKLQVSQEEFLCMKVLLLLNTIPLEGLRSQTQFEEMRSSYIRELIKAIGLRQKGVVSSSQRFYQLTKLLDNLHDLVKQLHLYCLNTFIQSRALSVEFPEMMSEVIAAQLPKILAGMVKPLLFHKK

| SMILES | outcome |
| --- | --- |
| CC(C)=CC1C(C(=O)OCc2coc(Cc3ccccc3)c2)C1(C)C (stereo unspecified) | inactive |
| CN=C=S | inactive |
| CNC(=O)Oc1cccc2ccccc12 | inactive |
| CC(C)Oc1cccc(NC(=O)c2ccccc2C(F)(F)F)c1 | inactive |

The compounds below were run against human Thyroid Receptor Alpha (TRa), THRA (gene 7067) (UniProt P10827) (assay: NVS_NR_hTRa_Antagonist: NovaScreen (NVS) Nuclear Receptor Binding Assay for human Thyroid Receptor Alpha Antagonism (TRa) (AID 2283362);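 further: activity is loss of signal relative to DMSO baseline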).
Summary of the method: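 Cell-free binding assay on extracted receptor protein, read 1 h after chemical dosing by AlphaLISA chemiluminescence; loss of signal relative to DMSO baseline marks antagonism. Primary screen ran in duplicate at 25 uM, with concentration series for actives.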

human Thyroid Receptor Alpha (TRa), THRA (gene 7067), sequence (P10827 whole entry, looked up): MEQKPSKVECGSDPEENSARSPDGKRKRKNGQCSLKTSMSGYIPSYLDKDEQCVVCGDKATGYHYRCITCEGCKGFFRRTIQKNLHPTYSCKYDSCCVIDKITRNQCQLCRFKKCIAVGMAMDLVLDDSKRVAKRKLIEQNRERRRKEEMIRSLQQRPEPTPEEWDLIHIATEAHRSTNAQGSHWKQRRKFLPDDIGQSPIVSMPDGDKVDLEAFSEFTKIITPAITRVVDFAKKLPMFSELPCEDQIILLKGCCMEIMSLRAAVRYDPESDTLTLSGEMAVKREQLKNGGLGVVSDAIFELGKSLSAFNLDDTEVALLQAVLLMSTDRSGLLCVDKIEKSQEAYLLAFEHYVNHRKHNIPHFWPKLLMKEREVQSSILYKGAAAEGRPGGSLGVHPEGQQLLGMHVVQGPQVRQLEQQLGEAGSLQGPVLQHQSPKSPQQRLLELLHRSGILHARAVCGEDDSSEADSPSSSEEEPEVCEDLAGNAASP

| SMILES | outcome | AC50 |
| --- | --- | --- |
| CN=C=S | inactive |  |
| CNC(=O)Oc1cccc2ccccc12 | inactive |  |
| Clc1nc(Cl)nc(Nc2ccccc2Cl)n1 |  | 25 µM (active) |
| Cc1cnc(C2=NC(C)(C(C)C)C(=O)N2)c(C(=O)O)c1 (stereo unspecified) | inactive |  |
| CCCCC(C#N)(Cn1cncn1)c1ccc(Cl)cc1 (stereo unspecified) | inactive |  |
| CC(C)(C)C(=O)C(Oc1ccc(Cl)cc1)n1cncn1 (stereo unspecified) | inactive |  |

The compounds below were run against Glucocorticoid receptor (Homo sapiens) (UniProt P04150) (assay: NVS_NR_hGR: NovaScreen (NVS) Nuclear Receptor Binding Assay for human Glucocorticoid Receptor (GR) (AID 2283363);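 on AC50: activity is loss of specific radioligand binding signal relative to DMSO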).
Summary of the method: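 Competitive displacement of a labelled ligand was measured on cell-free receptor preparations after 16 h exposure. Initial testing used 25 uM in duplicate with plate controls; confirmed actives went into concentration series.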

Glucocorticoid receptor (Homo sapiens), sequence (P04150 whole entry, looked up): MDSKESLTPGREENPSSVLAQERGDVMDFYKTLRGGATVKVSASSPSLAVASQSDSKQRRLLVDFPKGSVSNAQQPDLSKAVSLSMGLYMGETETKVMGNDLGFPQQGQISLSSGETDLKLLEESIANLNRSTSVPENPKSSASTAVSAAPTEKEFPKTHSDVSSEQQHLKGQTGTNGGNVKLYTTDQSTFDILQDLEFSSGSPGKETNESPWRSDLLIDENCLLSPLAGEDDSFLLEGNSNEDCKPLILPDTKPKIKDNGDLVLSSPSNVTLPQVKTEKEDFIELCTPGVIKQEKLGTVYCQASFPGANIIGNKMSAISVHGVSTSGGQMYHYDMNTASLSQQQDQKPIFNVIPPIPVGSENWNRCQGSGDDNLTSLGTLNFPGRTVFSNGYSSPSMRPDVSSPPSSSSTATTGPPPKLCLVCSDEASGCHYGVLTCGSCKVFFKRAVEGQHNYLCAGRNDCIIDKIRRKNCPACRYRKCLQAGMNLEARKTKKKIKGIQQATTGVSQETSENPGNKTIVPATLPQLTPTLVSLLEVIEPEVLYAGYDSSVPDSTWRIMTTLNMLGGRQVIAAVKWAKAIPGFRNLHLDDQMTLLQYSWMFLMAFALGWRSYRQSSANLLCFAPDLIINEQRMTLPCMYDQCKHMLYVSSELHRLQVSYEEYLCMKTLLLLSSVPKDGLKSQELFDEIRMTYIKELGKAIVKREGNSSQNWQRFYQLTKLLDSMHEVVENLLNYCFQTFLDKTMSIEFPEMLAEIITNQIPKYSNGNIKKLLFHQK

| SMILES | outcome | AC50 |
| --- | --- | --- |
| CC(C)=CC1C(C(=O)OCc2coc(Cc3ccccc3)c2)C1(C)C (stereo unspecified) | inactive |  |
| CCCCC(C#N)(Cn1cncn1)c1ccc(Cl)cc1 (stereo unspecified) | inactive |  |
| CC(C)Oc1cccc(NC(=O)c2ccccc2C(F)(F)F)c1 | inactive |  |
| CCCCOCN(C(=O)CCl)c1c(CC)cccc1CC |  | 8.18 µM (active) |
| CCCN(CC)CC1COC2(CCC(C(C)(C)C)CC2)O1 (stereo unspecified) | inactive |  |
| N#Cc1c[nH]cc1-c1cccc2c1OC(F)(F)O2 |  | 1.57 µM (active) |
| CCNC(=O)NC(=O)C(C#N)=NOC | inactive |  |
| CC(C)C1(C)N=C(c2ncccc2C(=O)O)NC1=O (stereo unspecified) | inactive |  |
| CC(C)(C)C(=O)C(Oc1ccc(Cl)cc1)n1cncn1 (stereo unspecified) | inactive |  |
